Reference: PubChem BioAssay (NCATS)
Where “and” joins values, the source holds several entries; their conditions need not be identical. Equal values may be shown once. Records with an inconclusive call do not appear. Calls of active or inactive are those of the source. Unless noted, calls follow the shape of the dose curve; as a rule, active = well fitted curve in the direction sought with a large enough effect; inconclusive = small, poorly fitted or top-dose-only effect, or another doubt; inactive = no such curve, though single readings can be large; an effect the other way counts as inactive or inconclusive.

Experiments:
[1] = target: ATP-dependent 6-phosphofructokinase (Trypanosoma brucei brucei) (UniProt O15648); test: qHTS Assay to Find Inhibitors of T. brucei phosphofructokinase: hit validation (AID 492961);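 also: luminescence reports ADP formed as PFK phosphorylates fructose-6-phosphate with ATP; series mostly up to about 51 µM; % is scaled to controls: 0 for no effect and ±100 for the full control effect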
Method in brief: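 Inhibition of parasite PFK is measured as reduced ADP formation, quantified via luciferase after ATP depletion. Assay used 0.1 mM ATP, 0.5 mM F6P, 1.25 nM enzyme, 45 min incubation.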

[2] = Validation screen for small molecules that induce genotoxicity in human embryonic kidney (HEK293T) cells expressing luciferase-tagged ELG1 (AID 493106); also: potency is read from the fitted curve at half-maximal effect
Method in brief: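 HEK293T cells expressing luciferase-tagged ELG1 were exposed to compound or DMSO vehicle for 16 hr at 37 °C, 5% CO2. Genotoxic stress raises ELG1 levels, so increased luciferase signal after ONE-Glo addition and 30 min at room temperature marks hits.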

[3] = target: ATPase family AAA domain-containing protein 5 (Homo sapiens) (UniProt Q96QE3); test: Validation screen for small molecules that inhibit ELG1-dependent DNA repair in human embryonic kidney (HEK293T) cells expressing luciferase-tagged ELG1 (AID 493107); also: nearly all actives have a fitted effect of over 70% in size; also: potency is read from the fitted curve at half-maximal effect
Method in brief: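 HEK293T cells expressing luciferase-tagged ELG1 were co-treated with 5-fluorouridine and compound or DMSO for 16 hr at 37 °C, 5% CO2. Luciferase activity was then read with ONE-Glo after 30 min at room temperature; suppressed signal indicates blocked ELG1 function.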

[4] = target: Thyrotropin-releasing hormone receptor (Homo sapiens) (UniProt P34981); test: qHTS for Small Molecule Agonists and Allosteric Enhancers of Human TRH Receptor: Validation Screen for Agonists (AID 493127;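 active = calcium activation more than 3 SD above the typical response in the agonist read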;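 also: intracellular calcium rise by fluo-8 fluorescence before TRH EC20 addition; 0% is about no effect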); conditions: TRH receptor agonist cell assay; at 2 µM; stronger effect = higher value
Method in brief: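 TRHR-expressing cells were plated overnight in serum-containing medium, then loaded with fluo-8 calcium dye at room temperature for 30 min–1.5 h. After a 10 s baseline, compound was pin-transferred and calcium fluorescence (ex 480/em 530) read kinetically for agonist response.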

[5] = qHTS for Inhibitors of Cell Surface uPA Generation: Validation Assay (AID 493164);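 also: RAW 264.7 macrophage cells exposed to compound for 18 h; 0% is about no effect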
Method in brief: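 RAW 264.7, 4000 cells/well, o/n plating; cpd 7-pt 1:5 dilution 2.45 nM–38.3 uM final; 18 h, 37 C/5% CO2; ATP-Lite, 5 s luminescence exposure.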

[6] = Validation screen for small molecules that induce DNA re-replication in SW480 colon adenocarcinoma cells (AID 504364); also: 0% is about no effect
Method in brief: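 SW480 cells seeded at 250 per well were exposed to compound or DMSO for 48 hr at 37 C, 5% CO2, then stained with Hoechst for 40 min. DNA content per nucleus was imaged (405 nm ex, 500-530 nm em).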

[7] = target: Phosphoglycerate kinase, glycosomal (Trypanosoma brucei brucei) (UniProt P07378); test: qHTS Validation Assay to Find Inhibitors of Phosphoglycerate Kinase (AID 504547);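 also: control wells lack PGK and mark full inhibition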
Method in brief: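 PGK activity was coupled to GAPDH (100nM final), which generates the unstable substrate 1,3-bisphosphoglycerate in-well. Reactions ran 60 minutes at room temperature in 100mM TEA pH 7.6, 5mM MgCl2, 0.01% Tween-20, then Kinase-Glo Plus luminescence was read.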

[8] = target: phosphoglycerate mutase (Leishmania major) (UniProt Q4Q090); test: qHTS Validation Assay to Find Inhibitors of Phosphoglycerate Mutase (AID 504548);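 also: end-point luminescence from Kinase-GloPlus after the PGAM reaction; series mostly up to about 58 µM; % is scaled to controls: 0 for no effect and ±100 for the full control effect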
Method in brief: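 Inhibition of L. major PGAM was assessed by Kinase-GloPlus luminescence following a 45-minute room-temperature reaction with enzyme at 1.25nM final.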

[9] = target: Ubiquitin carboxyl-terminal hydrolase 1 (Homo sapiens) (UniProt O94782); test: Inhibitors of USP1/UAF1: Pilot qHTS (AID 504865); also: nearly all actives have a fitted effect of over 35% in size; also: potency is read from the fitted curve at half-maximal effect
Method in brief: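 USP1/UAF1 complex (1nM) preincubated with compound 15 min at room temperature, then Ub-Rho substrate (150nM final) added. Fluorescence read kinetically at 480/540 nm, 6 reads every 60 seconds. Buffer: 50mM HEPES pH 7.8, 0.5mM EDTA, 0.1 mg/ml BSA, 1mM TCEP, 0.01% Tween-20.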

[10] = qHTS for Inhibitors of ATXN expression: Validation of Cytotoxic Assay (AID 588349); also: potency is read from the fitted curve at half-maximal effect
Method in brief: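 HEK293 cells were dosed with titrated compounds for 72 hr at 37 degrees C. Viability was read by CellTiter Glo luminescence, with intracellular ATP as the marker of cell survival.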

[11] = qHTS for Inhibitors of ATXN expression: Validation (AID 588378); also: nearly all actives have a fitted effect of over 75% in size; also: potency is read from the fitted curve at half-maximal effect
Method in brief: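 Luminescence from an ATXN2-FFLuc reporter in HEK293 cells served as read-out after 24 h compound treatment at 37 degrees C; CellTiter-Fluor fluorescence was recorded first to assess viability.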

[12] = target: Galactokinase (Homo sapiens) (UniProt P51570); test: qHTS Validation Assay for Inhibitors of Human Galactokinase (GALK) (AID 493189); also: 0% is about no effect
Method in brief: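 GALK (5 nM) with 35 uM ATP and 100 uM galactose in HEPES pH8.0, MgCl2, NaCl, DTT, BSA; 1 h at room temperature. Residual ATP read by Kinase-Glo Plus luminescence after 10 min.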

[13] = Nrf2 qHTS screen for inhibitors: Validation (AID 493153; active = well fitted inhibition curve with a large enough effect in the main read-out, with a control signal flat, not every such curve was filed as active); conditions: Potency: luciferase luminescence; viability change: measured here: cytotoxicity max response
Method in brief: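 A549 cells carrying an ARE-driven firefly luciferase reporter, in 5% FBS OPTI-MEM, were treated with compounds in concentration-response for 18-24 h at 37°C. Viability was read by CellTiter-Fluor fluorescence, then Nrf2 activity by luciferase luminescence.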

[14] = target: Peptidyl-prolyl cis-trans isomerase NIMA-interacting 1 (Homo sapiens) (UniProt Q13526); test: qHTS Validation Assay to Find Inhibitors of Pin1 (AID 504536; active = well fitted inhibition curve with a large enough effect in the polarisation, with a control signal flat, not every such curve was filed as active; the % refers to the polarisation;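 also: 0% = full Pin1 enzyme wells and -100% = no-enzyme wells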)
Method in brief: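 Fluorescence polarization competition: compounds (titration) displace HiFluor-488-labeled Pin1-1b peptide from Pin1 (0.3 uM final) in pH 7.5 HEPES buffer with DTT, 10 min at room temperature; %Activity normalized to no-enzyme wells, curves fitted.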

[15] = target: DNA dC->dU-editing enzyme APOBEC-3G (Homo sapiens) (UniProt Q9HC16); test: qHTS for inhibitors of Vif-A3G interactions: Validation (AID 588379); also: 0% is about no effect
Method in brief: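 HeLa cells stably expressing Vif and A3G-eYFP, 700 cells/well, incubated overnight at 37 deg C, then exposed to compound overnight at 37 deg C. Inhibition of Vif-mediated degradation read as increased yellow fluorescence (Ex 488/Em 500-530) by laser-scanning cytometry.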

Galactokinase (Homo sapiens), sequence (P51570 whole entry, looked up): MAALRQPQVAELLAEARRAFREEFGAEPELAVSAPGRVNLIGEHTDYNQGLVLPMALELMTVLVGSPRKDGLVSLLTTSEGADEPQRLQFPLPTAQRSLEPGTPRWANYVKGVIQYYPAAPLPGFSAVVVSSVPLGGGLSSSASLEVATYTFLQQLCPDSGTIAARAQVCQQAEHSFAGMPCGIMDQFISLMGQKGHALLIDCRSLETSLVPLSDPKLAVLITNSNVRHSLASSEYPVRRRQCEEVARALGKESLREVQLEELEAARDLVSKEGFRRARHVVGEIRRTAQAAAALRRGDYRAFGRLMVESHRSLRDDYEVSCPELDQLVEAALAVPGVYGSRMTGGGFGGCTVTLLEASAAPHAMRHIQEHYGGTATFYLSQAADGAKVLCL
phosphoglycerate mutase (Leishmania major), sequence (Q4Q090 1-553): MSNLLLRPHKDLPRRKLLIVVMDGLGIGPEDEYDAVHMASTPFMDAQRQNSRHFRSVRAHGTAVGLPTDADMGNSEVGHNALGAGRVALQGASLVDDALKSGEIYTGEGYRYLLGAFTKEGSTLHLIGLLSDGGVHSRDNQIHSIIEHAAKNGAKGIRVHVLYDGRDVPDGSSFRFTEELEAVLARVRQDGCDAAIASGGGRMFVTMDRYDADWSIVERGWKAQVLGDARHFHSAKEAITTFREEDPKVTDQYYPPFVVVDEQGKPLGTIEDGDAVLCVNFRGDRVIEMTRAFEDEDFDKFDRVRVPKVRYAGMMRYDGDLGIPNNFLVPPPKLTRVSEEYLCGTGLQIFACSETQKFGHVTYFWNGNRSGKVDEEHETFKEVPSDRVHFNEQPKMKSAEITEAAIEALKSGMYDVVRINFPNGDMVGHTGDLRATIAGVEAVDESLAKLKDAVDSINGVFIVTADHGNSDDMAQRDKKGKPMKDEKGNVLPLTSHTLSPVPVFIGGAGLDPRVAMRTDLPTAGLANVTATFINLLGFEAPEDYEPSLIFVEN
ATPase family AAA domain-containing protein 5 (Homo sapiens), sequence (Q96QE3 whole entry, looked up, the tested form may be a part): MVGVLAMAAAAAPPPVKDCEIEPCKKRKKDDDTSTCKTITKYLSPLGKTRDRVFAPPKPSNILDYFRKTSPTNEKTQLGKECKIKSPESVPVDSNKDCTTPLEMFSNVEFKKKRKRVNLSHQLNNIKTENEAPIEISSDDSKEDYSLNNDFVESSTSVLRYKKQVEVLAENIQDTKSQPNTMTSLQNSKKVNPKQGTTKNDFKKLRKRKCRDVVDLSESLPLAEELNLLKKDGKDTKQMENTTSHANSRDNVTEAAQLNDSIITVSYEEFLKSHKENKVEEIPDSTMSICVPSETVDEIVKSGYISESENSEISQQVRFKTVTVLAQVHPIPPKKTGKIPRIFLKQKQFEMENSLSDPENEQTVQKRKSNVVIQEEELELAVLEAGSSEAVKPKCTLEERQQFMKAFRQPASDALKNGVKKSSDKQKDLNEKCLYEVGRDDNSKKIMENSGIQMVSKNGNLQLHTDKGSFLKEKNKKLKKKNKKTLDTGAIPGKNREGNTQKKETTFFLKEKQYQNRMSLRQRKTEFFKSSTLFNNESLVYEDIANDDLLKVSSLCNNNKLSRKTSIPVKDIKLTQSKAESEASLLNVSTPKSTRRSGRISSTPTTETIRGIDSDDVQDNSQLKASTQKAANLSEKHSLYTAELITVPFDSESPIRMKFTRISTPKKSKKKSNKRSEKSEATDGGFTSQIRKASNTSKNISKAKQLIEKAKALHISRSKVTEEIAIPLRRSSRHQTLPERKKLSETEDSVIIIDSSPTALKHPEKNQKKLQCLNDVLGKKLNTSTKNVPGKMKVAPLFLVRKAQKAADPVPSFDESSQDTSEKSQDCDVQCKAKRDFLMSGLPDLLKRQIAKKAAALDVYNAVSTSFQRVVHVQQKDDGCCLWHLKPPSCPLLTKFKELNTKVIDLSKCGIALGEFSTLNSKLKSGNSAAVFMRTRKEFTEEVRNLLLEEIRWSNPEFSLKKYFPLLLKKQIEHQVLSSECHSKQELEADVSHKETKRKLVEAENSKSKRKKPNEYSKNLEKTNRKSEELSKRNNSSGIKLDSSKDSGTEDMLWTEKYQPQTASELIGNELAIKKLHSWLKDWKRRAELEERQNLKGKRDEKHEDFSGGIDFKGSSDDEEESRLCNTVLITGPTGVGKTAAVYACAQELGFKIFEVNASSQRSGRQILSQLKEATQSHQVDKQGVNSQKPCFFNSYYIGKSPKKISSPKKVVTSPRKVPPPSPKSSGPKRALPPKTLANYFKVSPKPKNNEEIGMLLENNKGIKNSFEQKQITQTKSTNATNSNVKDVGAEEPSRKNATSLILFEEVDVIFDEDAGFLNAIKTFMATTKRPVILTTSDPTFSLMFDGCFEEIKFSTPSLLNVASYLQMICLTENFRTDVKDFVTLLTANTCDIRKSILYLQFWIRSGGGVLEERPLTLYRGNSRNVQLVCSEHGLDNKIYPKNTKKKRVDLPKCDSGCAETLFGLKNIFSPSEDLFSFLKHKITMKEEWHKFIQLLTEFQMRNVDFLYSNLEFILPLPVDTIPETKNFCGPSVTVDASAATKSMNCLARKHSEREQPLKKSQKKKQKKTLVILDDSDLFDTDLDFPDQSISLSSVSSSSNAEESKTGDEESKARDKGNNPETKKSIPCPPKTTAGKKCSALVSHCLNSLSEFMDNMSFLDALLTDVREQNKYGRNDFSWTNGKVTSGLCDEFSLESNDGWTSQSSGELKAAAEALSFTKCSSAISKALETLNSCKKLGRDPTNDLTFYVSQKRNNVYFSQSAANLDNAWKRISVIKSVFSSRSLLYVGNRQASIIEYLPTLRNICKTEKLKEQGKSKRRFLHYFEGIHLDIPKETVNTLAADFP
DNA dC->dU-editing enzyme APOBEC-3G (Homo sapiens), sequence (Q9HC16 whole entry, looked up): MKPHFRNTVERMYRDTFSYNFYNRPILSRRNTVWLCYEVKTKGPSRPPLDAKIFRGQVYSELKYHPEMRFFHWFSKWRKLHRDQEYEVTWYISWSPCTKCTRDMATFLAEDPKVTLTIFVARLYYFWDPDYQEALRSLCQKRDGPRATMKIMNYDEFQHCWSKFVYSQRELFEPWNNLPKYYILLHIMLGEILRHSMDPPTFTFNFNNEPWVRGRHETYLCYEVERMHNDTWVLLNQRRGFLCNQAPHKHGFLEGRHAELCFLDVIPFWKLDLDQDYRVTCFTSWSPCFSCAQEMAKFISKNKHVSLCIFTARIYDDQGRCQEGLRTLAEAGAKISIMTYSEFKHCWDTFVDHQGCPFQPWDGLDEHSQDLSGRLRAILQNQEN
Phosphoglycerate kinase, glycosomal (Trypanosoma brucei brucei), sequence (P07378 whole entry, looked up): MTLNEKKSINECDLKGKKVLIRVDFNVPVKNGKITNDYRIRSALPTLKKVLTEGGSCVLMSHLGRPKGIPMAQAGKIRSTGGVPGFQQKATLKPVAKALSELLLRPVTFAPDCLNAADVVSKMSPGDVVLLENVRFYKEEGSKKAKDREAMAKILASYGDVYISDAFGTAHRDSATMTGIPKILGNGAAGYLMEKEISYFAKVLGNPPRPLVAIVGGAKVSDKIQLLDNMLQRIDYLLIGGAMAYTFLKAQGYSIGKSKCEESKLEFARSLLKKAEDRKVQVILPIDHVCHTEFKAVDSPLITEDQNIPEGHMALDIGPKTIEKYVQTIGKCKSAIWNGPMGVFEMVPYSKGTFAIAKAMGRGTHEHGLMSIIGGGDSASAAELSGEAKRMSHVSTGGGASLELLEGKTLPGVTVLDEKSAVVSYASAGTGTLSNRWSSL
Thyrotropin-releasing hormone receptor (Homo sapiens), sequence (P34981 whole entry, looked up): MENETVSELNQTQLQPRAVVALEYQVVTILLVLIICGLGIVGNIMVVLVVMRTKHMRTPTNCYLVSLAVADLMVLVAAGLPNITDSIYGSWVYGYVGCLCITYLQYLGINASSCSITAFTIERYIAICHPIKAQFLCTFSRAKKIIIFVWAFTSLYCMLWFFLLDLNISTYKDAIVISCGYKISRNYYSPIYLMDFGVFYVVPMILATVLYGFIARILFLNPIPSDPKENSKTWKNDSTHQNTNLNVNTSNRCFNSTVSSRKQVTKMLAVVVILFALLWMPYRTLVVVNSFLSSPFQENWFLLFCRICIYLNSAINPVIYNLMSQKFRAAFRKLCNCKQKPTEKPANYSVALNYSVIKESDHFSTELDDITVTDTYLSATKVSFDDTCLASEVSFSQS
ATP-dependent 6-phosphofructokinase (Trypanosoma brucei brucei), sequence (O15648 whole entry, looked up): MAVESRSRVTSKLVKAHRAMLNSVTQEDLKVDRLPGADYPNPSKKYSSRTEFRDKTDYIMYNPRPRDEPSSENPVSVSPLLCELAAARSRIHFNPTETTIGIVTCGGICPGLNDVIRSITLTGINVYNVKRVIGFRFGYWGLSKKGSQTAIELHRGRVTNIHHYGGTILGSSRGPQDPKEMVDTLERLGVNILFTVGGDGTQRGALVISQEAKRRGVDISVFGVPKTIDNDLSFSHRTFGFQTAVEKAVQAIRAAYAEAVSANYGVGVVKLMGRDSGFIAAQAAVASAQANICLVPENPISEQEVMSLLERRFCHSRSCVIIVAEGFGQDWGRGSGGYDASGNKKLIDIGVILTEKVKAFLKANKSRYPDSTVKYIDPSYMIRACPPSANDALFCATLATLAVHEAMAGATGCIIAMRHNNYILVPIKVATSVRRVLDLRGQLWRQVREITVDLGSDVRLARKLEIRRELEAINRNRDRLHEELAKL
Peptidyl-prolyl cis-trans isomerase NIMA-interacting 1 (Homo sapiens), sequence (Q13526 whole entry, looked up): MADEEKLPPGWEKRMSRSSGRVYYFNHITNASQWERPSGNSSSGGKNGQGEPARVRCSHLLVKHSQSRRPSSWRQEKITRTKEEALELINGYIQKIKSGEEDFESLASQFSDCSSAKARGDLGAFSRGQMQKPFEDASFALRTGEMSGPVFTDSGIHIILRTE

CCN(CC)CCNC(=O)c1cc(S(C)(=O)=O)ccc1OC
inactive: outcome [1] | Potency [2] | Potency [3] | activation [4] 0.0625% | outcome [5] | outcome [6] | outcome [7] | outcome [8] | Potency [9] | Potency [10] | Potency [11]

COCC(=O)O[C@]1(CCN(C)CCCc2nc3ccccc3[nH]2)CCc2cc(F)ccc2[C@@H]1C(C)C
inactive: outcome [1] | Potency [2] | activation [4] 7.31% | outcome [5] | outcome [12] | outcome [6] | outcome [7] | outcome [8] | Potency [9]
active: Potency [3] 18.3 µM | Potency [10] 28.2 µM | Potency [11] 15.8 µM

FC(F)(F)c1ccccc1-n1ccnc1
inactive: outcome [1] | Potency [2] | Potency [3] | activation [4] -2.62% | Potency [13] | outcome [5] | outcome [12] | outcome [6] | outcome [14] | outcome [7] | outcome [8] | Potency [9] | Potency [11] | outcome [15]
12.3%: viability change [13]

CC(=O)Oc1cc(C(C)C)c(OCCN(C)C)cc1C
inactive: outcome [1] | Potency [2] | Potency [3] | activation [4] 1.31% | outcome [5] | outcome [6] | outcome [14] | outcome [7] | outcome [8] | Potency [9] | Potency [10] | Potency [11]

CN(C)C(=O)Oc1cccc([N+](C)(C)C)c1
inactive: outcome [1] | Potency [2] | Potency [3] | activation [4] 0.625% | Potency [13] | outcome [5] | outcome [6] | outcome [14] | outcome [7] | outcome [8] | Potency [9] | Potency [10] | Potency [11]
0.794%: viability change [13]

C[N+](C)(C)CCOC(=O)CCC(=O)OCC[N+](C)(C)C
0.0745%: viability change [13]
inactive: outcome [1] | Potency [2] | Potency [3] | activation [4] 0.188% | Potency [13] | outcome [5] | outcome [12] | outcome [6] | outcome [14] | outcome [7] | outcome [8] | Potency [9] | Potency [10] | Potency [11]

NC(N)=N/N=C/c1c(Cl)cccc1Cl
inactive: outcome [1] | Potency [2] | Potency [3] | activation [4] -6.19% | Potency [13] | outcome [5] | outcome [6] | outcome [7] | outcome [8] | Potency [9]
6.68%: viability change [13]

O=C(CCNNC(=O)c1ccncc1)NCc1ccccc1
-3.76%: viability change [13]
inactive: outcome [1] | Potency [2] | Potency [3] | activation [4] 0.188% | Potency [13] | outcome [5] | outcome [12] | outcome [6] | outcome [14] | outcome [7] | outcome [8] | Potency [9] | Potency [10] | Potency [11]

CC[N+](C)(C)c1cccc(O)c1
0.744%: viability change [13]
inactive: outcome [1] | Potency [2] | Potency [3] | Potency [13] | outcome [5] | outcome [12] | outcome [6] | outcome [14] | outcome [7] | outcome [8] | Potency [9] | Potency [10] | Potency [11]

CC(C(=O)O)c1ccc(CC2CCCC2=O)cc1 (stereo not given)
inactive: outcome [1] | Potency [2] | Potency [3] | activation [4] 1.56% | Potency [13] | outcome [5] | outcome [12] | outcome [6] | outcome [7] | outcome [8] | Potency [9] | Potency [10] | Potency [11]
-13.4%: viability change [13]

CCOC(=O)c1cnc2c(cnn2CC)c1NN=C(C)C
-1.57%: viability change [13]
inactive: outcome [1] | Potency [2] | Potency [3] | activation [4] -4.75% | Potency [13] | outcome [5] | outcome [12] | outcome [6] | outcome [14] | outcome [7] | outcome [8] | Potency [9] | Potency [10] | Potency [11] | outcome [15]

CCN1CCC[C@H]1CNC(=O)c1c(O)c(Cl)cc(Cl)c1OC
inactive: outcome [1] | Potency [2] | Potency [3] | activation [4] 0.938% | Potency [13] | outcome [5] | outcome [6] | outcome [14] | outcome [7] | outcome [8] | Potency [9] | Potency [10] | Potency [11] | outcome [15]
-0.523%: viability change [13]

CC(=O)OCC1=C(C(=O)O)N2C(=O)[C@@H](NC(=O)Cc3cccs3)[C@H]2SC1
inactive: outcome [1] | Potency [2] | Potency [3] | activation [4] 0.938% | outcome [5] | outcome [12] | outcome [6] | outcome [7] | outcome [8] | Potency [9] | Potency [10] | Potency [11]

CC(=O)[C@]1(O)Cc2c(O)c3c(c(O)c2[C@@H](O[C@H]2C[C@H](N)[C@H](O)[C@H](C)O2)C1)C(=O)c1ccccc1C3=O
active: Potency [2] 0.58 µM | Potency [3] 5.8 µM | Potency [9] 50.1 µM and 39.8 µM
inactive: outcome [1] | activation [4] 17.9% | Potency [13] | outcome [5] | outcome [12] | outcome [7] | outcome [8]
-47.3%: viability change [13]

CCCOc1ccccc1-c1nc2n[nH]nc2c(=O)[nH]1
-11.3%: viability change [13]
inactive: outcome [1] | Potency [2] | Potency [3] | activation [4] -3.25% | Potency [13] | outcome [5] | outcome [6] | outcome [7] | outcome [8] | Potency [9] | Potency [10] | Potency [11] | outcome [15]

CN(C)C/C=C(/c1ccc(Br)cc1)c1cccnc1
inactive: outcome [1] | Potency [2] | Potency [3] | activation [4] 0.375% | Potency [13] | outcome [5] | outcome [12] | outcome [6] | outcome [14] | outcome [7] | outcome [8] | Potency [9] | Potency [10]
11.1%: viability change [13]

CCN1CCc2nc(N)oc2CC1
-0.627%: viability change [13]
inactive: outcome [1] | Potency [2] | Potency [3] | activation [4] 0.875% | Potency [13] | outcome [5] | outcome [12] | outcome [6] | outcome [14] | outcome [7] | outcome [8] | Potency [9] | Potency [10] | Potency [11]
